Compounds without any hit were thinned out: in the full panel of roughly 83,000, 20% have a hit.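 The test compound was applied at a single concentration to cells in 96-well plates for 48 hours, and percent growth was recorded.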 Values without a mark were called inactive. Active and inactive are the calls of the source.
These compounds were tested on SK-MEL-2 melanoma (assay: NCI-60 one-dose screen, 48 h (100 = growth as untreated, 0 = no growth, -100 = all killed)). Details: 10 µM.
Procedure: Growth inhibition of the SK-MEL-2 human tumor cell line is measured as a screen for anti-cancer activity. Cells are grown in 96 well plates and exposed to the test compound for 48 hours. Compounds are tested at a single concentration, which is 10^-5 M for most compounds. The reported endpoint is percent growth (GI% or GIPRCNT), where numbers from 0 - 100% represent growth inhibition, and numbers from -100% - 0 represent cell death. For example, a value of 40 represents 60% growth inhibition. A value of 0 means no net growth occurred over the course of the experiment. A value of -40 indicates 40% of cells at the beginning of the experiment died by the end of the experiment. A value of -100 means all cells are dead at the end of the experiment.
NCI-60 Human Tumor Cell Lines Screen was performed using the standard one-dose NCI protocol, which is described in more detail at https://dtp.cancer.gov/discovery_development/nci-60/default.htm.
Compounds with GIPRCNT values below 10 were considered active. Activity score was based on GIPRCNT using the following formula: […]
Score is 0 for GIPRCNT values of 100 or above, 50 for GIPRCNT values of 0, and 100 for GIPRCNT values of -100.
`N#Cc1c(C(F)(F)F)cc(Nc2ccc3nc(NCCN4CCCC4)oc3c2)n2c1nc1ccccc12` gave a growth of 83.8%. For `CC(C)[C@@H]1CC[C@]2(CO2)[C@@H]2C(=O)OCC(C(=O)O)=C[C@H]21`, the growth was -65.8% (active). For `CCN(CCN(C)C)C(=O)CNCc1cc(C(N)=O)ccn1`, the growth was 94.8%. In the case of `CCN(CC)Cc1cc(Nc2cc(C(F)(F)F)c(C#N)c3nc4ccccc4n23)ccc1O`, the growth is reported as 4.36% (active). Work on `COc1cnc2c(c1)C(=O)c1c-2n(CCCN2CCC(O)CC2)c(=O)c2cc(Cl)ccc12` yielded a growth of 107%. In the case of `CN1CCN(c2nc(NCCNc3ccnc4cc(Cl)ccc34)c3ccccc3n2)CC1`, the growth is reported as -45.5% (active). In the case of `CC(N)C(Cc1ccccc1)c1ccc(Cl)cc1` (stereo not given), the growth is reported as 96.7%. Work on `COc1ccc(C2OC(c3cc(-c4cc5ccccc5o4)nn3-c3ccccc3)=NN2C(C)=O)cc1` (stereo not given) yielded a growth of 94.5%. `c1ccc2c(c1)CCN(NCCN1CCCC1)C2` was tested, and the growth was 91.5%. `Cc1cc(O)c2c(c1)C1OC(=O)CCCCCN1C1=C2C(=O)c2cccc(OC3CC(O)C(O)C(C)O3)c2C1=O` (stereo not given) showed a growth of 46.4%. For `CC1(O)CCC(Nc2cc(-c3ccc(C(F)(F)F)cc3)c(C#N)c3nc4ccccc4n23)CC1` (stereo not given), the growth was 73.4%. `Nc1c2c(c(O)c3c1=C(CO)C=N3)=NCCS2=O` (stereo not given) was tested, and the growth was -51.3% (active). `Fc1ccc(NCc2cn(-c3ccccc3)nc2-c2ccc(OCc3ccccc3)cc2)cc1Cl` was tested, and the growth was 91.9%. `N#Cc1c(NC(=O)c2cccs2)[n+]([O-])c2ccc(F)cc2[n+]1[O-]` showed a growth of 92.9%. In the case of `NC1=Nc2ccccc2N(O)N1`, the growth is reported as 89.2%. `CCc1cc2c(c3ccc(C(=O)CBr)cc13)CCCC2` was tested, and the growth was 96.9%. With `O=C(c1ccccc1)C(c1ccccc1)N1CCOCC1` (stereo not given) the growth was 91.1%. In the case of `CC(C)=CCc1cc2c(cc1O)C1=C(C(=O)C3=C(C1=O)S(=O)(=O)CCN3)C(C=C(C)C)O2` (stereo not given), the growth is reported as -53.9% (active). With `CN1CCN(Cc2ccc(NC(=O)c3[nH]ncc3Nc3ncnc4sc5c(c34)CCCC5)cc2)CC1` the growth was -53.7% (active). For `CCCc1cc2cc(-n3nc(C)c4c3CC(C)(C)CC4=O)cc(NC3CCC(O)CC3)c2c(=O)[nH]1` (stereo not given), the growth was 41.6%. For `NC(=O)N1N=C(c2ccc(Cl)cc2)CC1c1cn(-c2ccccc2)nc1-c1ccc(Cl)cc1` (stereo not given), the growth was 74.3%. With `CCN1CCN(c2nc(C)cc(N(CCNc3ccnc4cc(Cl)ccc34)Cc3ccc4c(c3)OCO4)n2)CC1` the growth was -55.8% (active). For `O=C(NO)c1ccc(Cn2c(=O)n(CCc3ccccc3)c(=O)c3ccccc32)cc1`, the growth was 45.7%. `C=CCCCC(=O)CCC(=O)OCC1O[C@@H](O[C@@H]2C(O)[C@@H](OC(C)=O)C(C)O[C@H]2O[C@H](CC=C)CCCCC)C(O)[C@@H](OC(=O)/C(C)=C/C)[C@@H]1OC(=O)/C=C/c1ccccc1` (stereo not given in full) was tested, and the growth was 4.44% (active). `CC(C)=CCc1cc2c(cc1O)C1=C(C(=O)C3=C(NCCS3(=O)=O)C1=O)C(C=C(C)C)O2` (stereo not given) was tested, and the growth was 19.3%. `CCCC(=O)OCC1OC(n2cnc3c(=S)nc[nH]c32)C(OC(=O)CCC)C1OC(=O)CCC` (stereo not given) gave a growth of 12.5%. For `Cc1cc2c(-c3nc4ccccn4c3NC34CC5CC(CC(C5)C3)C4)c(O)c(O)cc2c(O)c1-c1c(C)cc2c(-c3nc4ccccn4c3NC34CC5CC(CC(C5)C3)C4)c(O)c(O)cc2c1O`, the growth was -2.48% (active). For `Clc1ccc2c(NCCNc3nc(N4CCCC4)nc4ccccc34)ccnc2c1`, the growth was -42.9% (active). `CC(CCCC(=O)O)c1ccoc1` (stereo not given) gave a growth of 105%. With `C=C1C[C@H](O)[C@H](Br)C(C)(C)[C@@]12CCC(C)=C(Cl)C2` the growth was 6.3% (active). With `CCN(CC)C(=O)C[N+](C)(C)CCOC(c1ccccc1)c1ccccc1` the growth was 103%. `COC(=O)[C@]12CC[C@@H](C)[C@H](C)[C@@H]1C1=CC[C@@H]3[C@@]4(C)C(c5cnco5)=C[C@@](C)(CO)C4=CC[C@@]3(C)[C@]1(C)CC2` showed a growth of 42.3%. Compound `COC(=O)CCCNc1c(-c2c(O)c(O)cc3c(O)c(-c4c(C)cc5c(-c6nc7ccccn7c6NCCCC(=O)OC)c(O)c(O)cc5c4O)c(C)cc23)nc2ccccn12` has a growth of 60.1%. In the case of `CCOC(=O)C1=C(C)N=C2Sc3cccc(OC)c3N2[C@H]1c1ccccn1`, the growth is reported as 99.3%. In the case of `O=C1CSC(c2c(F)cccc2Cl)N1NC(=O)C(O)(c1ccccc1)c1ccccc1` (stereo not given), the growth is reported as 103%. Work on `COc1cc(NCCN(CC(C)C)CC(C)C)c2ncc(C)cc2c1` yielded a growth of 74.8%. In the case of `O=C(NO)c1ccc(Cn2c(=O)n(-c3ccccc3F)c(=O)c3ccccc32)cc1`, the growth is reported as -3.95% (active). In the case of `Clc1nc(Cl)c2ncn(CC#CCn3cnc4c(Cl)nc(Cl)nc43)c2n1`, the growth is reported as 65.3%. With `Cc1ccc2oc(=O)cc(-c3cc(-c4cc5ccccc5oc4=O)nc(N)c3C#N)c2c1` the growth was 87.2%. With `C=C1C(=O)O[C@H]2[C@H]1CC/C(C=Nc1c(N)cc(C(F)(F)F)cc1C(F)(F)F)=C\CC[C@@]1(C)O[C@@H]21` the growth was -39.1% (active).

From PubChem BioAssay (NCI)
